The sample as a whole holds a higher share of hits than the screen did.
Cycloheximide cs – Cycloheximide Counterscreen for Small Molecule Inhibitors of Shiga Toxin. cell reporter, cycloheximide protein synthesis inhibition counterscreen. max response, %. 300,000 tested, 12% active. AID 2314, 2010; in the data active means max response mostly above about 13%, no sharp cut-off; inactive means mostly below about 14%; further: read at 38.3 µM for the half of the compounds with a filed dose; 0% is about no effect
Tb PYK inh – qHTS of Trypanosoma Brucei Inhibitors. 410,000 tested, 0.12% active. pyruvate kinase (Trypanosoma brucei), Q57TT1. Potency, µM (doses to about 76.8 µM), for inactives: top-dose activity, negative = inhibition, hits mostly inhibitors. AID 624173, 2012. TbPYK enzyme, Kinase-Glo Plus ATP luminescence, 45 min; further: potency means the concentration at half of the fitted maximal effect; on the % scale 0 is the no-effect control and ±100 the full control effect; nearly all actives have a fitted effect of over 50% in size
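Readout: single end-point luminescence (Kinase-Glo Plus, 10 min). Reaction conditions were TbPYK/substrate plus 130 uM ADP, 45 min at RT, pH 7.2 TEA buffer. No-enzyme wells served as controls, and data were normalized before concentration-response fitting.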
Shiga inhibitor – A qHTS for Small Molecule Inhibitors of Shiga Toxin | 290,000 tested, 9.2% active | inhibition, % at 38.7 µM | Vero cells, Shiga toxin protein synthesis inhibition reporter; in the data active means inhibition mostly above about 28%, no sharp cut-off; inactive means mostly below about 43%; further: 0% is about no effect
LmPK inh – qHTS Assay for Inhibitors of Leishmania Mexicana Pyruvate Kinase (LmPK) | Q27686 | purified LmPK, Kinase-Glo ATP luminescence, 1 h | Potency, µM (titrated, usually from 57.5 µM), for inactives: at the highest dose activity change, negative = inhibition, actives largely listed as inhibitors | 290,000 tested, 0.37% active | AID 1721, 2009; further: potency means the concentration at half of the fitted maximal effect; on the % scale 0 is the no-effect control and ±100 the full control effect
Target sequence (Q27686 whole entry, looked up): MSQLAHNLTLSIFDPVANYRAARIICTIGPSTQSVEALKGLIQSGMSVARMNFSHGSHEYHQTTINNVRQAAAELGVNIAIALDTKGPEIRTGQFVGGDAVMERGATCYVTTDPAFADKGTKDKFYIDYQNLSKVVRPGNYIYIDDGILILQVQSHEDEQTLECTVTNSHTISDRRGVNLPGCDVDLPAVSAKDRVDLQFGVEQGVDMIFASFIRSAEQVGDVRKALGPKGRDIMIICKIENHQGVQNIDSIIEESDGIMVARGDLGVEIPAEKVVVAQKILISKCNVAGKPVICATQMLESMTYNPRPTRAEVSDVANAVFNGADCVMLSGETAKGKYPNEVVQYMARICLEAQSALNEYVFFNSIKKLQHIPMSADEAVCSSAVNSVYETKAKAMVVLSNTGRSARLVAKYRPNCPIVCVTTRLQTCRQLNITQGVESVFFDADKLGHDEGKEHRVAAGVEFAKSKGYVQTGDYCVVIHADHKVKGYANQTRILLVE
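Screened at intermediate enzyme activity to detect both inhibitors and activators: LmPK at 0.1 nM, with a 0.5 nM enzyme column as activation reference. PEP 0.5 mM, ADP 0.1 mM; ATP detected by luminescence after 1 h.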
Giardia FBPA inh – qHTS Assay for Inhibitors of Fructose-1,6-bisphosphate Aldolase from Giardia Lamblia; A8B2U2; purified Giardia FBPA; Potency, µM (top dose mostly 59.6 µM), without a hit: at the top dose activity, negative = inhibition, usual class: inhibitors; 290,000 tested, 0.71% active; further: potency means the concentration at half of the fitted maximal effect; on the % scale 0 is the no-effect control and ±100 the full control effect; nearly all actives have a fitted effect of over 55% in size
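40 nM FBPA preincubated 10 min at RT with compound (up to 57.5 uM final), then substrate plus GAPDH/TPI/NAD/arsenate coupling and diaphorase/resazurin added. Fluorescence read after 20 min at RT, 525/598 nm.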
Sm TGR inh – qHTS Assay for the Inhibitors of Schistosoma Mansoni Peroxiredoxins | Schistosoma mansoni thioredoxin glutathione reductase (TGR), Q962Y6 | purified TGR, DTNB reduction, TNB absorbance 405 nm | Potency, µM (doses to about 114 µM), without a hit: top-dose activity change, negative = inhibition, usual class: inhibitors | 360,000 tested, 3% active; further: potency means the concentration at half of the fitted maximal effect; on the % scale 0 is the no-effect control and ±100 the full control effect; nearly all actives have a fitted effect of over 60% in size
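Kinetic colorimetric format: TGR-catalysed, NADPH-driven DTNB reduction monitored via TNB absorbance. Enzyme dispensed at 20 nM; compound exposure 15 min at room temperature before reaction start.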
* marks the source's active call; other numbers are inactive results; ? = inconclusive; nt = no result given; [ ] = dose if it differs, or a comment. Unless noted, the call rests on the fitted dose curve; in most records, active means well fitted curve in the direction sought with a large enough effect; inconclusive means small, poorly fitted or top-dose-only effect, or another doubt; inactive means no such curve, though single readings can be large; an effect the other way counts as inactive or inconclusive.

SMILES | Cycloheximide cs | Tb PYK inh | Shiga inhibitor | LmPK inh | Giardia FBPA inh | Sm TGR inh
COc1ccc(N/C=C2/Sc3ccccc3NC2=O)cc1 | 44* | -20% | 88* | 3% | -3% | -11%
O=C(Nc1nc2ccccc2[nH]1)C1CCCC1 | 60* | 0% | 81* | -10% | 1% | -7%
O=[N+]([O-])c1ccc(-c2csc(N3CCCCCC3)n2)cc1 | 17* | -6% | 26 | 1% | 1% | 6%
COc1ccc(Cl)cc1NC(=O)C(OC)c1ccccc1 (stereo unspecified) | 4 | -3% | 9 | 2% | -19% | nt
CO[C@H]1COC(=O)[C@@H](Cc2ccccc2)NC(=O)[C@@H](C)COC(=O)C/C=C\[C@@H]1C | nt | nt | nt | nt | 4%[12.9 µM] | nt
CCCCNC(=O)NNC(=O)c1ccco1 | -3 | -9% | -3 | -4% | 9% | 0%
CC1CCCCC1NC(=S)NC(=O)c1ccccc1Cl (stereo unspecified) | nt | -6% | nt | nt | nt | nt
CN(C)S(=O)(=O)c1ccc(-c2cn3ccccc3n2)cc1 | 35* | 1% | 65* | ? | -2% | -4%
Cc1cc(Br)ccc1NC(=O)c1c(C)oc2ncnc(N3CCCCC3)c12 | nt | -1% | nt | nt | nt | 11%
O=c1cc(O)cc(/C=C/c2ccc(O)c(O)c2)o1 | nt | nt | nt | nt | -7% | nt
Cc1nc(SCc2nc3ccccc3[nH]2)c2oc3ccccc3c2n1 | 10 | 3% | -15 | 1% | 2% | 6%
CCOC1CCCc2oc(-c3ccc(OC)cc3)c(C#CCCO)c21 (stereo unspecified) | nt | -6% | nt | nt | nt | nt
Cc1nc(-c2ccccc2)sc1C(=O)/C=C/c1ccc(Cl)cc1 | -1 | 2% | -16 | 3% | 3% | -1%
O=C(NC(NC(=S)Nc1cccc(Cl)c1)C(Cl)(Cl)Cl)OCc1ccccc1 (stereo unspecified) | -2 | -7% | -11 | 12% | -1% | -15%
O=C(Nc1ccccc1C(=O)OCC(=O)c1c[nH]c2ccccc12)c1ccco1 | 57* | 0% | 82* | 1% | 1% | -6%
Nc1c(-c2ccc(Cl)cc2)cnc2c(-c3ccccc3)cnn12 | 36* | 2% | 89* | -1% | 7% | 0%
CSc1ccccc1C(=O)Nc1ccc(C)c(C)c1 | 42* | 5% | 91* | ? | -16% | -26%
Cc1ccc2nc(-c3ccc(N4C(=N)SC5CS(=O)(=O)CC54)cc3)sc2c1 (stereo unspecified) | 46* | -1% | 126* | 1% | 0% | ?
CCCn1c(SCC(=O)N2CCCC2=O)nc2ccccc2c1=O | nt | -12% | nt | nt | nt | 1%
COc1ccc(-n2nc(C(=O)NCC(=O)N3CCCCCC3)c3ccccc3c2=O)cc1 | 16* | -1% | 41 | -1% | 3% | 17%
CCC1CCCCN1S(=O)(=O)c1ccc(NC(=O)c2nc(S(C)(=O)=O)ncc2Cl)cc1 (stereo unspecified) | -7 | -8% | -20 | 8% | 9% | 2µM*
CCOc1ccc(S(=O)(=O)N/N=C2/CC(c3ccccc3)Oc3ccccc32)cc1 (stereo unspecified) | 30* | -7% | 32 | 1% | -1% | -4%
CCn1c(C)c(C)c2cc(C(=O)NCCc3ccco3)ccc21 | 16 | 4% | 36* | 9% | -2% | ?
O=C(CSc1nc2ccc(NC(=O)c3ccccc3C(=O)O)cc2s1)Nc1ccc(F)c([N+](=O)[O-])c1 | 25 | -11% | 30* | -1% | -4% | -13%
CC(C)(C)c1nc2ccccc2[nH]1 | 1 | -1% | 13 | -7% | -29% | -2%
SMILES | Cycloheximide cs | Tb PYK inh | Shiga inhibitor | LmPK inh | Giardia FBPA inh | Sm TGR inh
N/C(=N\OC(=O)COc1ccc2ccccc2c1)c1ccncc1 | 31* | 2% | 34* | 2% | -12% | 7%
COc1ccc(/C=N\NC(=O)c2ccccc2Cl)cc1COc1c(F)c(F)c(F)c(F)c1F | 15 | -11% | 16 | -12% | nt | 0%
Cc1ccc(-c2nc3ccccc3o2)cc1NC(=S)NC(=O)c1cccs1 | 32* | 4% | 98* | -2% | -9% | 0%
CCOC1=C2[C@@H](CN(S(=O)(=O)c3ccc(C)cc3)[C@H]2c2ccccc2)[C@H]2C(=O)N(Cc3ccccc3)C(=O)[C@H]2C1 | nt | -1% | nt | nt | nt | nt
Fc1cccc2sc(Nc3nc4cc5c(cc4s3)OCO5)nc12 | 70* | -5% | 116* | -8% | 20% | -33%
COc1ccc(NC(=S)N2CCC(C(=O)c3ccc(C)cc3)CC2)cc1 | 8.9* | -14% | -1 | 1% | -13% | -14%
Cc1ccc(OC(C)C(=O)Nc2ccc(F)cc2)c([N+](=O)[O-])n1 (stereo unspecified) | nt | -1% | nt | nt | nt | -9%
Cc1nn(Cc2ccccc2)c(C)c1/C=N/NC(=O)c1ccccc1O | 42* | 0% | 99* | 3% | 4% | 7%
Cc1cc(NC(=O)c2ccc(C)c(C)c2)no1 | 37* | -7% | nt | 4% | -3% | 3%
CC(C)c1ccc(/C=C/C(=O)Nc2nn[nH]n2)cc1 | 13* | nt | 28 | -2% | ? | -1%
O=C(Nc1ccc2c(c1)oc1ccccc12)N1CCOCC1 | 52* | -4% | 84* | 3% | 0% | 13%
O=C(Nc1ccc(N2CCOCC2)cc1)NC1CCCCC1 | 18* | -1% | 67* | -5% | -6% | 2%
CCOc1ccc(S(=O)(=O)N(C)c2ccc(OCC(=O)Nc3nccs3)cc2)cc1 | 6 | 1% | 12 | 3% | -1% | 0%
COc1ccc(-c2noc(COc3ccc4c(c3)OCO4)n2)cc1 | -4 | 3% | 7 | 2% | 4% | 2%
Cc1ccc2[nH]c3c(=O)n(CC(=O)N4CCCCC4)ncc3c2c1 | nt | -9% | nt | nt | nt | 1%
CC(C)(C)c1ccc(OCCCC(=O)N2CCOCC2)cc1 | 40* | 1% | 55* | 1% | -1% | 0%
Cc1cccc(C(=O)n2nc(-c3cccnc3)nc2NCc2ccccc2)c1 | nt | -2% | nt | nt | nt | 0%
Cc1ccc(NC(=S)Nc2ccccn2)cc1C | 65* | -16% | 85* | 1% | -9% | -14%
CCOC(=O)c1ccc(-n2c(=O)[nH]c3ccccc3c2=O)cc1 | 9 | 5% | -15 | 6% | 0% | 0%
O=C(O)c1ccc(-c2ccccc2)[nH]c1=O | -1 | -18% | 3 | -8% | 2% | -8%
